# Measurements taken from the supplement of paper PMC6555819.
# Test system: PPARg:RXRa 30nM:10nM, anti-RXR (NR concentration 30 nM, RXRa partner concentration 10 nM)
# Assay: PBM binding z-score (relative to random genomic background probes); higher = stronger binding; sequences stand for … in GC…GCGATTGACAGCGTAGAATGAAGG
# In short: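 Binding buffer was PBS pH 7.4 with 2% milk, 0.02% Triton X-100, 1 mM DTT, 0.2 mg/mL BSA and 0.4 mg/ml salmon testes DNA. In it, ligand-free nuclear receptor dimers were incubated 1 h on custom Agilent 4×180K protein-binding microarrays carrying double-stranded probes. Antibodies against each partner (one per run) detected binding, and z-scores were calculated against random background probes after regression normalization of scanned fluorescence.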
row,Sequence,PBM binding z-score
1,CCTACTGGGCCATTCAGAGGTCAGTGATCATATG,0.391
2,CCTCGGAGGACAACAGGAGGTTAGAGCTGCCAGA,-0.597
3,TGAATCAGGTTAAAGATCAGGGAACGTGGCGTCG,5.28
4,CGTCCATGGTCAGCAGGTCAGTGAAAGCGACGTG,-0.823
5,GCGACTGGGGCCAAGCAGGTTACCATAAGGTTGG,-0.91
6,CTGGAAAGGTCGGTTGAGGTGAGTATACGGATAA,-0.182
7,TCATATAGGTAAAGGTCAAAGTCGAACGATATGA,6.04
8,ACAGACAGGTGATGGAGGTAACTCAGGCTATCAT,-0.252
9,TTACCAAGGTGAGCTGAGGACGTTGATCCAACTC,-0.263
10,TCTAGTTGGTCAAAGGTCACACACTCGAAATGCG,10.4
11,ACTAGCAGGCCAAGGGTAACTCAAGATTAGTCCG,2.86
12,CGTCCCAGGTCAAAGGTCAGTGAAGAGATGACGG,8.62
13,GCGACTAGGGCAAAGCAGGTTACCATAAGGTTGG,-0.187
14,ATCTCTAGGCAACCAAGTTCAGTGAATGCCGAAC,-0.317
15,GCATATAGGAAATACAAGGTGAAAGTCCGATTGT,-0.0341
16,ATCTCTAGGTAACCAAGTTCAGTTAATGCCGAAC,0.448
17,GCGACTGGGGCAAAGCAGGGTACCATAAGGTTGG,-0.207
18,CTACCAAGGTGAACAAGGTTGTTGATTACTATTC,-0.199
19,CCTGCTAGGTCAATTGTCAGCTAAAGCAGCTCGC,-0.128
20,GCTCGGAGGACAAGGTCATAGCTTTGTCCGTAGA,0.472
21,ACTCGGAGGAAAAAGGTCAGAGCTACGCCAGTGA,1.2
22,TCTCGGAGGACACGAAGGTCAGAGCGTTCCAGAG,2.34
